The panel holds about 83,000 compounds, 20% with a hit somewhere; the sample as a whole holds those more often.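 Each cell line was grown in a 96-well plate and treated with one concentration of compound for 48 hours. Values below 10 were considered active.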 Unmarked numbers belong to inactive results. Active and inactive are the calls of the source.
How the values were obtained:
Assay in all cases: NCI-60 one-dose screen, 48 h (100 = growth as untreated, 0 = no growth, -100 = all killed)
Settings in all cases: 10 µM unless noted
NCI-H23 lung = system: NCI-H23 lung
NCI-H226 lung = system: NCI-H226 lung
NCI-H322M lung = system: NCI-H322M lung
HOP-62 NSCLC = system: HOP-62 NSCLC
NCI-H460 lung = system: NCI-H460 lung
HOP-92 NSCLC = system: HOP-92 NSCLC
NCI-H522 lung = system: NCI-H522 lung
A549/ATCC NSCLC = system: A549/ATCC NSCLC
786-0 renal = system: 786-0 renal
COLO 205 colon = system: COLO 205 colon

| SMILES | growth (NCI-H23 lung) | growth (NCI-H226 lung) | growth (NCI-H322M lung) [%] | growth (HOP-62 NSCLC) | growth (NCI-H460 lung) | growth (HOP-92 NSCLC) | growth (NCI-H522 lung) | growth (A549/ATCC NSCLC) | growth (786-0 renal) | growth (COLO 205 colon) |
| --- | --- | --- | --- | --- | --- | --- | --- | --- | --- | --- |
| Nc1nc(N)c2c(n1)NC(c1ccccc1)CC(c1ccc(Nc3nc(NCCO)nc(Nc4ccc(Cl)cc4)n3)cc1)=N2 (stereo not given) | 41.2% | 91.9% | 63.2 | -69.6% (active) | -80.3% (active) | -79.1% (active) | 41% | 75.7% | -86% (active) | 80.8% |
| O=C(/C=C/c1cn(-c2ccccc2)nc1-c1ccc(Cl)cc1)c1cc2ccccc2oc1=O | 78.3% | 66.1% | 77.7 | 82.4% | 54.6% | 79.6% | 71% | 88.7% | 46% | 84.9% |
| CS(=O)c1nccc(-c2c(-c3ccc(F)c(OCc4ccccc4)c3)nc3sccn23)n1 (stereo not given) | 88.2% | 96.3% | 73.1 | 103% | 19.1% | 51.8% | 31.6% | 100% | 99.1% | 106% |
| CN1CCN(c2ccc(C(=O)Nc3cccc(-c4cn(-c5ccc(S(N)(=O)=O)cc5)nn4)c3)cc2C(F)(F)F)CC1 | 82.2% | 96.8% | 72 | 85.7% | 78.8% | 56.4% | 90.2% | 91.5% | 52.5% | 85.3% |
| COc1ccc(-c2nc3cc(Cl)c(Cl)cc3n2CC(=O)N=Nc2c(O)[nH]c3ccc(Br)cc23)cc1 | -21.5% (active) | -16.2% (active) | 41 | -50.2% (active) | -42.5% (active) | -34% (active) | 14% | -28.9% (active) | -17.3% (active) | -37.9% (active) |
| O=C(NNc1nc2cc(F)c(F)cc2n2cccc12)c1cccnn1 | 25.9% | 4.29% (active) | 26.2 | 20.2% | 8.06% (active) | 75.4% | -8.32% (active) | 14.1% | 19.2% | 9.86% (active) |
| O=c1cc(-c2ccccc2)nc2sc(-c3c[nH]c4ccc(Br)cc34)nn12 | 104% | 87.6% | 92.8 | 107% | 106% | 86% | 86.2% | 97.6% | 92.6% | 104% |
| COc1ccc(N2CCN(C(=O)CSc3ccc(-c4nc5cc(C)c(C)cc5[nH]4)cn3)CC2)cc1 | 54.5% | 66.8% | 76.6 | 84.9% | 89.9% | 85% | 36% | 77.3% | 102% | 60.2% |
| N#Cc1c(-c2ccccc2)cc(-c2c[nH]c3ccccc23)nc1-c1c[nH]c2ccccc12 | 95.6% | 89.9% | 105 | 92.7% | 106% | 92.1% | 97.1% | 98.7% | 102% | 108% |
| CN(C)CCn1c2ccc(N)cc2c2nc3ccccc3nc21 | 28.2% | 34.3% | 34.7 | 31.5% | 6.26% (active) | 47.7% | 30.1% | 25.8% | 35.6% | 9.4% (active) |
| COc1ccc(/C=N/Nc2nc(N/N=C/c3ccc(OC)cc3O)nc(N3CCOCC3)n2)c(O)c1 | 86.3% | 69.4% | 59.7 | 64.8% | 23.5% | 88.6% | 80.9% | 53% | 14.7% | 63.5% |
| Cc1occc1-c1nc2s/c(=C\c3cn(-c4ccccc4)nc3-c3ccccc3)c(=O)n2n1 | 88.5% | 97.4% | 107 | 118% | 103% | 67.8% | 92.3% | 95.7% | 101% | 118% |

— PubChem BioAssay (NCI)
